# TbPYK inhibitor: blocks Trypanosoma brucei pyruvate kinase; AID 624173; Potency, µM (doses to about 76.8 µM), without a hit: at the highest dose activity, negative = inhibition, most hits filed as inhibitors; Q57TT1; 0.12% of 410,000 active; TbPYK enzyme, Kinase-Glo Plus ATP luminescence, 45 min; also: potency is read from the fitted curve at half-maximal effect; % is scaled to controls: 0 for no effect and ±100 for the full control effect; nearly all actives have a fitted effect of over 50% in size
#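 Luminescence from Kinase-Glo Plus, added after a 45-minute room-temperature reaction, served as the end-point read-out. The enzyme and substrate were preincubated with compound before ADP (130 uM final) initiated turnover. Concentration-effect curves came from normalized qHTS data.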
# FBPA Giardia inh: Giardia lamblia aldolase inhibition; A8B2U2; purified Giardia FBPA; Potency, µM (titrated, usually from 59.6 µM), for the others: at the top dose activity, negative = inhibition, actives largely listed as inhibitors; 0.71% of 290,000 active; also: potency is read from the fitted curve at half-maximal effect; % is scaled to controls: 0 for no effect and ±100 for the full control effect; nearly all actives have a fitted effect of over 55% in size
#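 40 nM FBPA preincubated 10 min at RT with compound (up to 57.5 uM final), then substrate plus GAPDH/TPI/NAD/arsenate coupling and diaphorase/resazurin added. Fluorescence read after 20 min at RT, 525/598 nm.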
# LmPK inhibitor: LmPK (Leishmania mexicana) enzyme inhibition | purified LmPK, Kinase-Glo ATP luminescence, 1 h | Potency, µM (top dose mostly 57.5 µM), inactives show at the highest dose activity change, negative = inhibition, usual class: inhibitors | 0.37% of 290,000 active; also: potency is read from the fitted curve at half-maximal effect; % is scaled to controls: 0 for no effect and ±100 for the full control effect
# Target sequence (Q27686 whole entry, looked up): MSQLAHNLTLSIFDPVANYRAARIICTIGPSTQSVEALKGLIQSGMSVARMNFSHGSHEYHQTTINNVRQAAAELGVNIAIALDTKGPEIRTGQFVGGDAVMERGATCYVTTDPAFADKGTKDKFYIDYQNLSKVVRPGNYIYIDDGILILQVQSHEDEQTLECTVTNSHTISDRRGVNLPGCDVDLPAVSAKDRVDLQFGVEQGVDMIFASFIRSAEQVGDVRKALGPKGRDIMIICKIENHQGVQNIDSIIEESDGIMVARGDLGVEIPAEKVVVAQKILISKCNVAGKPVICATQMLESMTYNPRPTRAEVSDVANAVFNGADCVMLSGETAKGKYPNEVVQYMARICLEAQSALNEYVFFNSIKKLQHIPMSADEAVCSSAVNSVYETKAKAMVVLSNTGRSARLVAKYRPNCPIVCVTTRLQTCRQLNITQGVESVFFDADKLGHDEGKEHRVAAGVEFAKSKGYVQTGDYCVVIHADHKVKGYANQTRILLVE
#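 0.1 nM LmPK, 0.5 mM PEP, 0.1 mM ADP; 50 mM imidazole pH 7.2, 7 mM MgCl2, 50 mM KCl; 1 h RT. Kinase-Glo luminescence readout, normalized to no-enzyme (full inhibition) and uninhibited wells.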
# RE007 growth inh: less growth of the S. pombe RE007 Vpr strain | S. pombe RE007 Vpr strain, BacTiter-Glo ATP luminescence, 24 h | Potency, µM (titrated, usually from 92.2 µM), without a hit: at the top dose activity change, negative = less growth, usual class: inhibitors | 0.21% of 360,000 active; active = well fitted falling curve with a large enough effect; inconclusive = small, poorly fitted or top-dose-only effect; inactive = no such curve, though single readings can be large or run the other way; also: potency is read from the fitted curve at half-maximal effect; % is scaled to controls: 0 for no effect and ±100 for the full control effect; nearly all actives have a fitted effect of over 50% in size
#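 Fission yeast strain RE007, carrying one chromosomally integrated HIV-1 vpr copy, was seeded at OD 0.01 in PMG+AL medium with 23 nL pinned compound. After 24 h at 30 °C and 99% humidity, viability was read by BacTiter-Glo luminescence.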
# Shiga inhibitor: blocks Shiga toxin action in Vero cells; Vero cells, Shiga toxin protein synthesis inhibition reporter; inhibition, % at 38.7 µM; 9.2% of 290,000 active; AID 2315; in the data active = inhibition mostly above about 28%, no sharp cut-off; inactive = mostly below about 43%; also: 0% is about no effect
# CHX counter: counter-screen for Shiga toxin inhibitors: cycloheximide protein synthesis inhibition; cell reporter, cycloheximide protein synthesis inhibition counterscreen; max response, %; AID 2314; 12% of 300,000 active; in the data active = max response mostly above about 13%, no sharp cut-off; inactive = mostly below about 14%; also: read at 38.3 µM for the half of the compounds with a filed dose; 0% is about no effect
# Numbers without * were called inactive; ? = inconclusive; . = not tested or not shown; [ ] = another dose, or the depositor's remark. The entries come from a sample that favours hits as a whole. Unless noted, calls follow the shape of the dose curve; as a rule, active = well fitted curve in the direction sought with a large enough effect; inconclusive = small, poorly fitted or top-dose-only effect, or another doubt; inactive = no such curve, though single readings can be large; an effect the other way counts as inactive or inconclusive.
SMILES,TbPYK inhibitor,FBPA Giardia inh,LmPK inhibitor,RE007 growth inh,Shiga inhibitor,CHX counter
CC(C)CC1C(=O)N(Cc2cn(Cc3ccco3)nn2)CCS(=O)(=O)N1Cc1ccc(-c2ccccc2)cc1 (stereo unspecified),2.4%,.,.,10.6%,.,.
O=S(=O)(c1ccccc1)c1nnn2c1nc(NCc1cccs1)c1sccc12,-7.3%,.,.,.,.,.
CCCc1ccc(OCC(=O)Nc2sc3c(c2C(=O)OC)CCCCC3)cc1,-8.5%,.,.,.,.,.
O=C(CCc1ccccc1)Nc1ccccc1,-15.4%,-0.3%,0.6%,-7.4%,26.6,-1.8
O=C(/C=C(\O)c1ccccc1)C(=O)NNC(=O)c1ccccc1,-9.1%,0.4%,5.1%,0.3%,51.9*,38.8*
COc1ccc(N2CCN(C(=O)Cn3cnc4nc5c(cc4c3=O)CCCC5)CC2)cc1,10.6%,.,.,.,.,.
Cc1ccc(CNC(=O)/C=C/c2ccc(S(=O)(=O)NCc3ccco3)cc2)cc1,-1.1%,-0.5%,2.4%,5.9%,40.1*,21.1*
O=[N+]([O-])c1ccc(O)c(N=Cc2sc3ccccc3c2O)c1,-12.7%,?,-23.8%,-24.7%,60.7*,60.0*
O=C(CCSc1ccccc1)NC1CCCC1,2.0%,-0.4%,-7.6%,6.9%,42.0,28.1*
CCOC(=O)CC(=O)CSc1ncnc2c1nnn2-c1ccc(OC)cc1,0.4%,-9.8%,-7.8%,20.5%,15.2,3.1
O=C(O)COc1ccc(/C=C/c2nc(-c3ccccc3O)n[nH]2)cc1,-2.6%,-6.3%,-0.1%,3.1%,.,6.7
O=C(c1ccccc1-n1cccn1)N1CCc2c([nH]c3ccccc23)C1c1ccccn1 (stereo unspecified),-1.1%,-0.5%,2.4%,7.1%,16.8,11.4*
CCOC(=O)/C=C/COc1ccccc1[N+](=O)[O-],7.6%,1.2%,2.5%,-8.8%,102.5*,46.7*
COc1ccc2oc(C(=O)OCC(=O)Nc3ccc(N4CCOCC4)cc3)c(C)c2c1,-1.2%,.,.,7.1%,.,.
CC(=O)Oc1cccc(NC(=O)c2ccc3c(c2)C(=O)N(CC(C)C)C3=O)c1,-13.3%,1.2%,-1.2%,-2.4%,127.7*,28.1*
CCOc1ccccc1C(=O)Oc1c(S(=O)(=O)c2ccc(C)cc2)c(C)nn1-c1ccccc1,-3.6%,.,.,.,.,.
Cc1ccc(C)c(-n2cc(-c3ccccc3)nc2SCC(=O)Nc2ccccc2)c1,0.7%,.,.,.,.,.
CC1=CC(C)(C)N2C(=O)C(=Nc3ccc(O)cc3)c3cccc1c32,-13.9%,12.6µM*,-12.1%,-16.5%,46.1*,-1.3
CCOc1cc(C2NN=C(c3ccccc3)S2)ccc1OCc1ccc(F)cc1 (stereo unspecified),-12.4%,7.5%,-29.0%,-28.7%,112.2*,43.0*
CN(C)c1ccc(-c2nnn(Cc3ccccc3Br)n2)cc1,-12.3%,3.7%,2.1%,-3.5%,26.9,17.4*
COc1ccc2oc(C(=O)OCC(=O)Nc3ccc(C(=O)N(C)C)cc3)c(C)c2c1,-6.4%,0.2%,-5.3%,-4.5%,13.8,16.6*
Cc1[nH]nc(SCC(=O)NC2CCCCC2)c1[N+](=O)[O-],9.3%,-1.8%,-11.3%,-11.4%,-15.9,6.2
CC(=O)Nc1cccc(C(=O)NC2CCCc3c2cnn3-c2cc(C)cc(C)c2)c1 (stereo unspecified),0.6%,10.1%,7.3%,0.8%,23.5,24.9*
Cc1ccccc1CC(=O)Nc1sc(C(C)C)cc1C(=O)N1CCOCC1,0.8%,.,-13.8%,2.4%,-11.9,-3.4
C/C(=N\NC(=O)C1(C)CC1(Br)Br)c1cccc(NC(=O)C2CCC2)c1 (stereo unspecified),-6.9%,0.9%,-4.7%,3.3%,7.4,-1.1
SMILES,TbPYK inhibitor,FBPA Giardia inh,LmPK inhibitor,RE007 growth inh,Shiga inhibitor,CHX counter
O=C(/C=C/c1ccc(S(=O)(=O)NCc2ccco2)cc1)NCc1cccc(Cl)c1,7.7%,-1.5%,-1.4%,15.9%,46.0*,28.9*
C/C(=N\NC(=O)c1csc(C)c1C)c1ccc(C)s1,-10.2%,-7.7%,-3.0%,0.9%,37.9*,38.2*
CCOC(=O)C1=Nc2ccccc2C1=[N+]=[N-],3.0%,-5.6%,-1.2%,0.251µM*,-13.8,-2.8
CCCCOc1ccc(-c2nnc(-c3cc[n+](C)cc3)o2)cc1,-1.9%,-3.6%,1.9%,-0.2%,34.2,2.6
O=C(COc1ccc(Cl)cc1Br)Nc1ccncc1,-5.9%,-5.7%,1.8%,-27.5%,46.9*,57.6*
O=C(O)c1cccc(NC2=C(Cl)C(=O)c3ccccc3C2=O)c1,-3.2%,?,-18.8%,-8.8%,24.9,13.1
CNc1cc([N+](=O)[O-])ccc1N/C=C/C(=O)c1ccc2c(c1)OCO2,-1.9%,1.4%,5.4%,8.1%,123.8*,75.9*
COc1ccc(C(=O)Nc2nc(-c3nnn(-c4ccc(F)cc4F)c3C)ns2)cc1,1.0%,.,.,.,.,.
COc1cc(NC(=O)C2CC(c3c(F)cccc3Cl)=NO2)c(OC)cc1Cl (stereo unspecified),-9.2%,0.7%,0.6%,-3.6%,.,-2.6
Cc1ccc(NC(=O)CSc2nnc3ccccn23)c(Cl)c1,0.6%,.,.,6.9%,.,.
CCc1ccc(NC(=O)C(=O)NCC(c2ccc3c(c2)OCO3)N2CCOCC2)cc1 (stereo unspecified),2.1%,.,.,.,.,.
COc1ccc(CCNC(=O)c2[nH]c(C)c(C(C)=O)c2C)cc1OC,4.6%,2.0%,0.2%,-3.1%,0.2,-1.4
COc1c(O)cc2oc(-c3ccc(O)cc3)cc(=O)c2c1O,-6.0%,-0.7%,-22.0%,-12.4%,51.4*,12.9*
S=c1nc(-c2ccccc2)n(Cc2ccco2)c2c1CCCC2,.,-12.0%,-0.6%,.,-12.4,-1.4
CCOC(=O)[C@]12CCC=C1N(Cc1ccccc1)C(=O)[C@H](CC(=O)NCC13CC4CC(CC(C4)C1)C3)C2,1.1%,.,.,-28.6%,.,.
Cc1ncsc1CCC(=O)N1CCCC(C(=O)c2ccc3c(c2)OCO3)C1 (stereo unspecified),1.5%,-1.5%,-2.1%,-12.4%,33.5,22.7*
C=CCn1c(SCc2ccc(C(=O)Nc3ccccc3)cc2)nnc1-c1ccccc1,-11.0%,0.0%,-4.1%,-5.6%,35.5,19.2*
Cc1nn(-c2cccc(C(F)(F)F)c2)c(=O)c2ccccc12,0.1%,-4.5%,8.7%,3.0%,.,15.6*
Fc1ccc(-c2nc3nc4ccccc4nc3n2Cc2ccco2)cc1,-7.1%,-7.8%,2.5%,4.0%,125.4*,43.7*
COc1ccc(-c2nc3cc(NC(=S)NC(=O)Cc4ccccc4)ccc3o2)cc1,-14.3%,0.3%,-0.5%,7.2%,37.1,34.6*
CCC(C)c1ccc(NC(=O)c2c([N+](=O)[O-])cnn2CC)cc1 (stereo unspecified),0.7%,1.6%,-4.8%,-7.8%,44.1,19.5*
CC(C)(C)NC(=O)Cn1cc(S(=O)(=O)Cc2ccccc2Cl)c2ccccc21,7.2%[15.4 µM],.,.,.,.,.
CC(C)(C)C1CCc2c(sc(NC(=O)c3ccncc3)c2C(N)=O)C1 (stereo unspecified),10.7%,7.0%,-0.2%,1.1%,10.8,15.5*
COc1ccc(C2OCC(C)([N+](=O)[O-])CO2)cc1 (stereo unspecified),0.9%,.,.,9.3%,.,.
COc1cc(CNc2ccc(N3CCCC3)cc2)ccc1OCc1ccccc1,?,?,-9.0%,?,54.8*,41.9*

# Source: PubChem BioAssay (National Center for Advancing Translational Sciences (NCATS))
